# Source: the supplement of paper PMC6555819
# What was measured:
# Assay in all cases: PBM binding z-score (relative to random genomic background probes); higher = stronger binding; sequences stand for … in GC…GCGATTGACAGCGTAGAATGAAGG
# [1] = system: FXR:RXRa (NR concentration 270 nM, RXRa partner concentration 90 nM)
# How it was run: (§1)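 Ligand-free nuclear receptor dimers were bound for 1 h to custom Agilent 4×180K protein-binding microarrays. Detection used antibodies against each partner (one per run). Binding z-scores rest on regression-normalized fluorescence, with random background probes as the reference.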
# [2] = system: LXRa:RXRa (NR concentration 270 nM, RXRa partner concentration 90 nM)
# How it was run: as §1
# [3] = system: LXRa homodimer (NR concentration 270 nM)
# How it was run: as §1
# [4] = system: LXRb:RXRa (NR concentration 270 nM, RXRa partner concentration 90 nM)
# How it was run: as §1
# [5] = system: LXRb homodimer (NR concentration 270 nM)
# How it was run: as §1
# [6] = system: PPARa:RXRa (NR concentration 270 nM, RXRa partner concentration 90 nM)
# How it was run: as §1
# [7] = system: PPARg:RXRa (NR concentration 180 nM, RXRa partner concentration 90 nM)
# How it was run: as §1
# [8] = system: PPARg:RXRa 270nM:90nM, anti-RXR (NR concentration 270 nM, RXRa partner concentration 90 nM)
# How it was run: as §1
# [9] = system: PPARg:RXRa 30nM:10nM, anti-RXR (NR concentration 30 nM, RXRa partner concentration 10 nM)
# How it was run: as §1
# [10] = system: PPARg:RXRa 90nM:30nM, anti-RXR (NR concentration 90 nM, RXRa partner concentration 30 nM)
# How it was run: as §1
# [11] = system: PPARg:RXRa DBDmut IVT, anti-RXR (DBD mutation: RXRa K156A/R161A, NR concentration 270 nM, RXRa partner concentration 90 nM)
# How it was run: as §1
# [12] = system: PPARg:RXRa IVT, anti-PPARg (NR concentration 270 nM, RXRa partner concentration 90 nM)
# How it was run: as §1
# [13] = system: PPARg DBDmut:RXRa IVT, anti-PPARg (DBD mutation: PPARg1 K132A/R137A, NR concentration 270 nM, RXRa partner concentration 90 nM)
# How it was run: as §1
# [14] = system: PPARg DBDmut IVT, anti-PPARg (DBD mutation: PPARg1 K132A/R137A, NR concentration 270 nM)
# How it was run: as §1
# [15] = system: PPARg homodimer (NR concentration 180 nM)
# How it was run: as §1
# [16] = system: PXR:RXRa (NR concentration 270 nM, RXRa partner concentration 90 nM)
# How it was run: as §1
# [17] = system: PXR homodimer (NR concentration 270 nM)
# How it was run: as §1
# [18] = system: RARa:RXR (NR concentration 270 nM, RXRa partner concentration 90 nM)
# How it was run: as §1
# [19] = system: RARa homodimer (NR concentration 270 nM)
# How it was run: as §1
# [20] = system: RARb:RXRa (NR concentration 270 nM, RXRa partner concentration 90 nM)
# How it was run: as §1
Sequence,PBM binding z-score [1],PBM binding z-score [2],PBM binding z-score [3],PBM binding z-score [4],PBM binding z-score [5],PBM binding z-score [6],PBM binding z-score [7],PBM binding z-score [8],PBM binding z-score [9],PBM binding z-score [10],PBM binding z-score [11],PBM binding z-score [12],PBM binding z-score [13],PBM binding z-score [14],PBM binding z-score [15],PBM binding z-score [16],PBM binding z-score [17],PBM binding z-score [18],PBM binding z-score [19],PBM binding z-score [20]
AGAATGAGGTTAAGATCAGGGCAACAGAATACAT,2.64,2.98,0.329,2.17,0.282,3.7,2.57,2.84,1.29,2.24,2.97,3.28,1.36,0.923,1.05,2.34,0.694,2.78,0.44,2.45
CCAGACAGGTGAGAAGGTAACTCATCCTCGATTA,0.223,0.195,0.213,0.16,-0.283,0.773,0.558,0.703,0.0272,0.508,1.17,0.6,-0.78,0.324,0.757,0.375,0.22,0.525,0.718,0.607
GATGCAGGGTCAGCTAGAGGCCAGAGTATGGAAA,4.25,2.59,-0.565,2.29,-0.68,4.37,2.67,2.66,0.448,1.74,0.505,1.63,-0.437,-1.46,2.73,3.3,-0.237,4.56,0.285,4.1
GCTTGTAGATCACGGTTAAGAAAGACTAAGCTAA,-0.132,-0.33,-0.625,-0.369,-0.584,-0.169,-0.118,-0.0332,-0.114,0.156,2.32,1.04,-0.32,-0.283,0.0431,-0.49,-0.193,-0.247,0.0308,-0.178
CCTTACGGGTCACTGCAGGTTATAGCATCGGAGT,5.36,7.22,1.13,5.01,0.0222,4.88,3.68,4.35,1.16,3.15,3.51,3.76,-0.541,-0.0144,1.95,4.74,0.0878,4.05,0.239,3.97
CAAACTAGGTCACATAGGTCAAAGTCCGTGCGTA,6.12,5.33,4.86,5.05,1.48,5.74,9.47,7.44,6.05,7.51,8.33,8.57,3,4.3,4.12,5.04,4,5.51,2.09,4.7
AGAACGAGGGCACGCTGAATTGATAGCAGAGTAG,0.635,0.375,-0.408,0.0938,-0.694,1.92,2.24,2.02,0.73,1.04,4.42,4.08,0.656,0.0574,-0.00941,0.266,-0.373,0.746,-0.442,2.5
CGTCAAAGTCCAACTAAGGTAACGTAAAGCACGC,0.904,0.0247,0.14,-0.00355,0.104,0.088,0.536,-0.0783,-0.0174,0.18,0.179,0.394,0.436,-0.503,0.498,0.234,0.179,1.23,0.41,1.9
ATCGAATGGTCGACGAGGTGAGTATACACCGTTT,-0.323,-0.552,-0.816,-0.341,-0.342,-0.212,0.744,-0.273,0.119,-0.347,-0.664,0.567,-0.0586,-0.0219,-0.342,-0.323,-0.282,-0.136,-0.0822,0.37
TCGAGTAGGTTAGTCGGGGCATTCCGCCAACATA,0.02,0.121,-0.495,0.444,-0.721,0.661,-0.328,0.877,1.07,0.912,2.34,2,-0.206,-0.88,-0.0815,0.0285,-0.57,0.175,-0.691,0.585
ATACCAAGGTGATCGTGAGGACGTTGATACTAAC,0.587,0.135,-0.00187,0.0444,-0.331,-0.0562,0.622,0.0338,-0.0535,-0.287,0.171,1.03,0.678,-0.134,-0.121,0.502,0.387,1.03,0.115,0.704
TCATATAGGTAAATGCTGGGTGAAAGTCCGATCT,1.03,1.11,0.288,0.818,0.924,1.38,0.836,2.2,3.63,3.26,4.13,2.63,0.471,0.976,1.04,0.606,0.456,0.833,1.19,0.495
CCTTACGGGTCACTCCTGGTTATAGCATCGGAGT,4.24,5.52,-0.0362,3.01,0.134,4.2,2.76,3.54,0.987,2.25,2.58,3.35,0.273,-0.731,1.77,2.67,0.0261,3.18,0.288,3.55
CAAACTATGTCAAAGGTCAAAGTCGAGCCAACCA,6.52,6.3,5.11,5.79,2.93,7.19,11.9,10.2,10.4,11.8,5.12,6.61,1.88,0.733,3.54,5.93,1.52,7.09,2.38,5.1
